14 compounds from PubChem BioAssay (NCI) can be followed below.

Among the test systems are RPMI-8226 leukemia; OVCAR-8 ovarian; OVCAR-5 ovarian; OVCAR-4 ovarian; SK-OV-3 ovarian; IGROV1 ovarian; OVCAR-3 ovarian; HS 578T breast; NCI/ADR-RES ovarian; T-47D breast.
Holding throughout (assay): NCI-60 one-dose screen, 48 h (100 = growth as untreated, 0 = no growth, -100 = all killed)
Holding throughout (settings): 10 µM unless noted

The panel holds about 83,000 compounds, 20% with a hit somewhere; the sample as a whole holds those more often.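 Negative percent growth values reflect cell death: -40 means 40% of the cells present at the start died, and -100 means all died.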 Unmarked numbers belong to inactive results. The source made the active and inactive calls. Rule for the calls: active = growth percent below 10; inactive = the rest.

Consider `CC1=C(C(=O)OCC2CCN(C(=O)OC(C)(C)C)CC2)[C@@H](c2cccc(C#N)c2)C2=C(CC(C)(C)CC2=O)N1`, for which the growth was 32.3% in the experiment with RPMI-8226 leukemia; 37.5% in the experiment with OVCAR-8 ovarian; 70.2% in the experiment on OVCAR-5 ovarian; 67.3% in the experiment with OVCAR-4 ovarian; 66.5% with SK-OV-3 ovarian; 45.4% in the experiment with IGROV1 ovarian. For the same compound, the growth with OVCAR-3 ovarian is 52.4%; in the experiment on HS 578T breast, 64.5%; in the experiment with NCI/ADR-RES ovarian it was 44.7%; in the experiment with T-47D breast, 56.1%.
Consider `O=C(Nc1ccc(Br)cc1F)c1cc(Cl)ccc1O`, for which the growth was -24.5% (active) in the experiment on RPMI-8226 leukemia; 9.87% (active) in the experiment with OVCAR-8 ovarian; -9.6% (active) in the experiment on OVCAR-5 ovarian; 10.2% with OVCAR-4 ovarian; -7.14% (active) in the experiment on SK-OV-3 ovarian; 14.1% with IGROV1 ovarian. Moreover, the growth in the experiment with OVCAR-3 ovarian is 2.24% (active); in the experiment with HS 578T breast, 7.7% (active); with NCI/ADR-RES ovarian, 5.2% (active); in the experiment on T-47D breast, -12.9% (active).
For `Cc1cc(OC(=O)c2ccc([N+](=O)[O-])cc2)nc2[nH]c(=O)sc12`, the growth is 99.8% in the experiment with RPMI-8226 leukemia; 102% with OVCAR-8 ovarian; 105% with OVCAR-5 ovarian; 98.7% with OVCAR-4 ovarian; 115% in the experiment with SK-OV-3 ovarian; 96.9% with IGROV1 ovarian. Besides, the growth in the experiment with OVCAR-3 ovarian was 108%; in the experiment with HS 578T breast it was 95.7%; with NCI/ADR-RES ovarian, 104%; in the experiment with T-47D breast it was 99.7%.
`CCCC(=O)CC(C)=O.CCCC(=O)CC(C)=O.[Cu]`: the growth in the experiment with RPMI-8226 leukemia is 102%; in the experiment with OVCAR-8 ovarian, 93.1%; in the experiment with OVCAR-5 ovarian it was 117%; in the experiment on OVCAR-4 ovarian it was 113%; in the experiment with SK-OV-3 ovarian it was 77.3%; in the experiment with IGROV1 ovarian, 103%. The growth with OVCAR-3 ovarian is 116%; in the experiment with HS 578T breast, 110%; with NCI/ADR-RES ovarian it was 101%; in the experiment on T-47D breast it was 77.1%.
As for `O=C(Nc1ncc(Cc2cccc(C(F)(F)F)c2)s1)C1COc2ccccc2O1` (stereo not given), the growth was 76.9% in the experiment with RPMI-8226 leukemia; 89.9% in the experiment with OVCAR-8 ovarian; 87.4% in the experiment on OVCAR-5 ovarian; 84.6% in the experiment on OVCAR-4 ovarian; 100% in the experiment on SK-OV-3 ovarian; 86.8% in the experiment on IGROV1 ovarian. The growth is 90.6% with OVCAR-3 ovarian, 65.4% in the experiment with HS 578T breast, 87.3% in the experiment on NCI/ADR-RES ovarian and 67.1% with T-47D breast.
With `COc1ccc(CN2CCCC(C(=O)c3ccc(C(F)(F)F)cc3)C2)c(O)c1` (stereo not given), the growth in the experiment on RPMI-8226 leukemia was 11.8%; with OVCAR-8 ovarian, 17%; with OVCAR-5 ovarian it was 55%; in the experiment with OVCAR-4 ovarian it was 45.4%; in the experiment on SK-OV-3 ovarian it was 26.1%; with IGROV1 ovarian it was 47.5%. For the same compound, the growth was 7.49% (active) in the experiment on OVCAR-3 ovarian, 25.8% in the experiment with HS 578T breast, 9.17% (active) with NCI/ADR-RES ovarian and 26.1% in the experiment on T-47D breast.
Turning to `O=C(Nc1ccc(I)cc1F)c1cc(F)ccc1O`, the growth is -33.8% (active) in the experiment on RPMI-8226 leukemia; 6.16% (active) with OVCAR-8 ovarian; 23.6% in the experiment with OVCAR-5 ovarian; 12.4% in the experiment on OVCAR-4 ovarian; -6.45% (active) in the experiment on SK-OV-3 ovarian; 12.7% with IGROV1 ovarian. Besides, the growth was 6.68% (active) in the experiment with OVCAR-3 ovarian, -3.33% (active) in the experiment on HS 578T breast, 4.19% (active) in the experiment with NCI/ADR-RES ovarian and -12.4% (active) in the experiment with T-47D breast.
For the compound `CC(C)(C)c1ccc(C2CC(=O)C3=C(C2)Nc2ccccc2N(C(=O)c2ccccc2Cl)C3c2ccc(F)cc2)cc1` (stereo not given), the growth with RPMI-8226 leukemia is 14.1%; in the experiment on OVCAR-8 ovarian, -12% (active); with OVCAR-5 ovarian, 38.9%; in the experiment with OVCAR-4 ovarian, -68.3% (active); with SK-OV-3 ovarian, 62.5%; in the experiment with IGROV1 ovarian, -26.7% (active). In addition, the growth with OVCAR-3 ovarian is -28.5% (active); in the experiment on HS 578T breast, 81.5%; in the experiment on NCI/ADR-RES ovarian, 24.3%; in the experiment with T-47D breast it was 9.46% (active).
Consider `COc1ccc(Cn2c(Br)c3c(c2-c2cc(OC)c(OC)c(OC)c2)CCc2sc(NC(=O)c4ccc(OC)cc4)nc2-3)cc1`, for which the growth with RPMI-8226 leukemia was 81.7%; in the experiment on OVCAR-8 ovarian, 96%; in the experiment with OVCAR-5 ovarian it was 102%; in the experiment with OVCAR-4 ovarian it was 93.3%; in the experiment on SK-OV-3 ovarian, 108%; with IGROV1 ovarian it was 79.2%. The growth with OVCAR-3 ovarian is 92.7%; in the experiment on HS 578T breast, 83.7%; in the experiment on NCI/ADR-RES ovarian, 89.2%; in the experiment with T-47D breast, 77.3%.
In the case of `CCOc1cccc(/C=N/NC(=O)C(=O)Nc2cccc(C(F)(F)F)c2)c1O`, the growth in the experiment with RPMI-8226 leukemia was 29%; with OVCAR-8 ovarian it was 25.6%; in the experiment with OVCAR-5 ovarian it was 47.4%; in the experiment with OVCAR-4 ovarian, 31%; with SK-OV-3 ovarian, 49.2%; in the experiment on IGROV1 ovarian, 25.3%. Further, the growth with OVCAR-3 ovarian is 29.3%; in the experiment with HS 578T breast it was 69.3%; with NCI/ADR-RES ovarian, 9.74% (active); in the experiment with T-47D breast, 30.9%.
For `COc1ccc(C(O)(CCC(C)C)C(CN2CCOCC2)c2ccc(Cl)cc2)cc1` (stereo not given), the growth with RPMI-8226 leukemia was 46.8%; with OVCAR-8 ovarian, 67.1%; in the experiment on OVCAR-5 ovarian, 103%; in the experiment on OVCAR-4 ovarian, 84.6%; in the experiment with SK-OV-3 ovarian it was 97.7%; in the experiment with IGROV1 ovarian, 85.1%. The growth was 6.49% (active) with OVCAR-3 ovarian, 103% in the experiment with HS 578T breast, 29.4% in the experiment on NCI/ADR-RES ovarian and 87.5% with T-47D breast.
For the compound `O=C1NC(=S)NC(=O)C1=Cc1cn(Cc2cn(Cc3cccc4ccccc34)nn2)c2ccccc12`, the growth in the experiment on RPMI-8226 leukemia is 104%; with OVCAR-8 ovarian, 102%; in the experiment on OVCAR-5 ovarian it was 89.6%; with OVCAR-4 ovarian, 92.2%; in the experiment on SK-OV-3 ovarian it was 111%; with IGROV1 ovarian it was 82.6%. The growth was 102% with OVCAR-3 ovarian, 81.9% in the experiment with HS 578T breast, 96.5% in the experiment with NCI/ADR-RES ovarian and 105% in the experiment on T-47D breast.
For the compound `CCN1C(=O)N(CC)C2C1NN=c1s/c(=C3\C(=O)N(C(C)C)c4ccccc43)c(=O)n12` (stereo not given), the growth with RPMI-8226 leukemia was 7.53% (active); in the experiment on OVCAR-8 ovarian it was 12.6%; in the experiment on OVCAR-5 ovarian, 54.2%; in the experiment with OVCAR-4 ovarian it was 58.1%; in the experiment with SK-OV-3 ovarian it was 29.7%; in the experiment on IGROV1 ovarian, 36.5%. In addition, the growth in the experiment on OVCAR-3 ovarian is 5.56% (active); in the experiment on HS 578T breast it was 36.7%; in the experiment on NCI/ADR-RES ovarian it was 7.06% (active); with T-47D breast it was 68.1%.
In the case of `CC(C)C[C@H](C(=O)N[C@@H](C)C(N)=O)N1CC=CCN(O)S1(=O)=O`, the growth in the experiment on RPMI-8226 leukemia is 106% [5 µM]; with OVCAR-8 ovarian, 96.4% [5 µM]; in the experiment with OVCAR-5 ovarian it was 99.3% [5 µM]; with OVCAR-4 ovarian, 106% [5 µM]; in the experiment on SK-OV-3 ovarian, 108% [5 µM]; in the experiment with IGROV1 ovarian, 120% [5 µM]. In addition, the growth in the experiment on OVCAR-3 ovarian was 110% [5 µM]; with HS 578T breast it was 110% [5 µM]; with NCI/ADR-RES ovarian it was 105% [5 µM]; in the experiment on T-47D breast it was 103% [5 µM].
